Measured values: PubChem BioAssay AID1159580 (chemical genetic matrix, 2015)
Among all 5,500 compounds or so, about 2,000 (36%) were called active. About 18% were inconclusive and are not listed. Cut-off read from the data, not from the text of the source: active = normalized growth mostly below about 0.91 (no sharp cut-off); inconclusive = no clear call, values can overlap the other calls; inactive = mostly above about 0.92. The list shows a part of the results.

Experiment: chemical genetic growth profiling, strain panel (AID 1159580);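 note: tested at 20 µM; growth read once vehicle control cultures reached saturation at 30 °C; 1 = growth at the plate median or of vehicle wells; lower values mean less growth of the strain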
Conditions: growth OD

Measured: normalized growth

CS(=O)(=O)c1ccc(C2=C(c3ccccc3)C(=O)OC2)cc1
inactive: S. cerevisiae deletion strains, locus YJR066W, strain TOR1, hits give low values 0.97 | S. cerevisiae deletion strains, locus YJR075W, strain HOC1, hits give low values 0.992 | S. cerevisiae deletion strains, locus YKL009W, strain mrt4, hits give low values 0.949 | S. cerevisiae deletion strains, locus YKL068W, hits give low values 0.983 | S. cerevisiae deletion strains, locus YKL085W, strain MDH1 (second series), hits give low values 0.979 | S. cerevisiae deletion strains, locus YKL085W, strain MDH1, hits give low values 0.979 | S. cerevisiae deletion strains, locus YKL160W, strain elf1, hits give low values 0.988 | S. cerevisiae deletion strains, locus YKL190W, strain CNB1, hits give low values 0.98 | S. cerevisiae deletion strains, locus YKR001C, strain vps1, hits give low values 0.987 | S. cerevisiae deletion strains, locus YKR026C, strain gcn3, hits give low values 0.983 | S. cerevisiae deletion strains, locus YKR091W, strain srl3, hits give low values 0.961 | S. cerevisiae deletion strains, locus YLL001W, strain dnm1, hits give low values 0.999 | S. cerevisiae deletion strains, locus YLL026W, hits give low values 0.985 | S. cerevisiae deletion strains, locus YLL041C, strain sdh2, hits give low values 0.994 | S. cerevisiae deletion strains, locus YLR027C, strain aat2, hits give low values 0.978 | S. cerevisiae deletion strains, locus YLR039C, strain RIC1, hits give low values 0.951 | S. cerevisiae deletion strains, locus YLR058C, strain SHM2, hits give low values 1 | S. cerevisiae deletion strains, locus YLR102C, strain apc9, hits give low values 0.992 | S. cerevisiae deletion strains, locus YLR113W, strain HOG1, hits give low values 1.01 | S. cerevisiae deletion strains, locus YLR221C, strain rsa3, hits give low values 0.974 | S. cerevisiae deletion strains, locus YLR258W, strain gsy2, hits give low values 0.988 | S. cerevisiae deletion strains, locus YLR262C, strain YPT6 (second series), hits give low values 0.96 | S. cerevisiae deletion strains, locus YLR262C, strain YPT6, hits give low values 0.965 | S. cerevisiae deletion strains, locus YLR268W, strain sec22, hits give low values 0.971 | S. cerevisiae deletion strains, locus YLR320W, strain mms22, hits give low values 0.991 | S. cerevisiae deletion strains, locus YLR330W, strain CHS5, hits give low values 0.986 | S. cerevisiae deletion strains, locus YLR342W, strain FKS1 (second series), hits give low values 1.01 | S. cerevisiae deletion strains, locus YLR342W, strain FKS1, hits give low values 0.966 | S. cerevisiae deletion strains, locus YLR357W, strain rsc2, hits give low values 0.955 | S. cerevisiae deletion strains, locus YLR370C, strain arc18, hits give low values 0.971 | S. cerevisiae deletion strains, locus YLR371W, strain rom2, hits give low values 0.981 | S. cerevisiae deletion strains, locus YLR384C, strain iki3, hits give low values 0.992 | S. cerevisiae deletion strains, locus YLR418C, strain cdc73, hits give low values 0.987 | S. cerevisiae deletion strains, locus YML016C, strain PPZ1, hits give low values 1 | S. cerevisiae deletion strains, locus YML032C, strain rad52, hits give low values 0.97 | S. cerevisiae deletion strains, locus YML120C, strain ndi1, hits give low values 0.959 | S. cerevisiae deletion strains, locus YML124C, strain tub3, hits give low values 0.989 | S. cerevisiae deletion strains, locus YMR058W, strain fet3, hits give low values 0.978 | S. cerevisiae deletion strains, locus YMR078C, strain ctf18, hits give low values 0.985 | S. cerevisiae deletion strains, locus YMR125W, strain sto1, hits give low values 0.961 | S. cerevisiae deletion strains, locus YMR129W, hits give low values 0.988 | S. cerevisiae deletion strains, locus YMR205C, strain PFK2, hits give low values 0.986 | S. cerevisiae deletion strains, locus YMR223W, strain ubp8, hits give low values 0.982 | S. cerevisiae deletion strains, locus YMR231W, strain pep5, hits give low values 0.992 | S. cerevisiae deletion strains, locus YMR263W, strain SAP30, hits give low values 0.958 | S. cerevisiae deletion strains, locus YMR307W, strain GAS1, hits give low values 0.998 | S. cerevisiae deletion strains, locus YNL067W, strain RPL9B, hits give low values 0.953 | S. cerevisiae deletion strains, locus YNL071W, strain lat1, hits give low values 0.979 | S. cerevisiae deletion strains, locus YNL128W, strain TEP1, hits give low values 0.985 | S. cerevisiae deletion strains, locus YNL153C, strain GIM3, hits give low values 0.994 | S. cerevisiae deletion strains, locus YNL183C, strain NPR1, hits give low values 0.984 | S. cerevisiae deletion strains, locus YNL209W, strain ssb2, hits give low values 0.951 | S. cerevisiae deletion strains, locus YNL233W, strain BNI4, hits give low values 0.992 | S. cerevisiae deletion strains, locus YNL248C, strain rpa49, hits give low values 0.965 | S. cerevisiae deletion strains, locus YNL250W, strain rad50, hits give low values 0.995 | S. cerevisiae deletion strains, locus YNL271C, strain bni1, hits give low values 0.971 | S. cerevisiae deletion strains, locus YNL298W, strain CLA4, hits give low values 0.99 | S. cerevisiae deletion strains, locus YNL307C, strain MCK1, hits give low values 0.986 | S. cerevisiae deletion strains, locus YNL322C, strain KRE1 (second series), hits give low values 0.97 | S. cerevisiae deletion strains, locus YNL322C, strain KRE1, hits give low values 0.994 | S. cerevisiae deletion strains, locus YNR049C, strain mso1, hits give low values 0.964 | S. cerevisiae deletion strains, locus YNR052C, strain pop2, hits give low values 0.975 | S. cerevisiae deletion strains, locus YOL006C, strain TOP1, hits give low values 0.91 | S. cerevisiae deletion strains, locus YOL012C, strain htz1 1.22 | S. cerevisiae deletion strains, locus YOL147C, strain pex11, hits give low values 0.995 | S. cerevisiae deletion strains, locus YOR001W, strain rrp6, hits give low values 0.979 | S. cerevisiae deletion strains, locus YOR061W, strain CKA2, hits give low values 1 | S. cerevisiae deletion strains, locus YOR069W, strain VPS5, hits give low values 1 | S. cerevisiae deletion strains, locus YOR070C, strain gyp1, hits give low values 0.977 | S. cerevisiae deletion strains, locus YOR080W, strain dia2, hits give low values 0.962 | S. cerevisiae deletion strains, locus YOR083W, strain WHI5, hits give low values 0.975 | S. cerevisiae deletion strains, locus YOR106W, strain vam3, hits give low values 0.968 | S. cerevisiae deletion strains, locus YOR136W, strain idh2, hits give low values 0.992 | S. cerevisiae deletion strains, locus YOR144C, strain elg1, hits give low values 0.975 | S. cerevisiae deletion strains, locus YOR184W, strain ser1, hits give low values 0.975 | S. cerevisiae deletion strains, locus YOR231W, strain MKK1, hits give low values 1.03 | S. cerevisiae deletion strains, locus YOR265W, strain rbl2, hits give low values 0.973 | S. cerevisiae deletion strains, locus YOR270C, strain vph1, hits give low values 0.933 | S. cerevisiae deletion strains, locus YOR290C, strain snf2, hits give low values 0.972 | S. cerevisiae deletion strains, locus YOR316C, strain cot1, hits give low values 0.987 | S. cerevisiae deletion strains, locus YPL051W, strain arl3, hits give low values 0.986 | S. cerevisiae deletion strains, locus YPL055C, strain LGE1, hits give low values 0.957 | S. cerevisiae deletion strains, locus YPL078C, strain atp4, hits give low values 0.986 | S. cerevisiae deletion strains, locus YPL106C, strain sse1, hits give low values 0.942 | S. cerevisiae deletion strains, locus YPL240C, strain hsp82, hits give low values 0.969 | S. cerevisiae deletion strains, locus YPL241C, strain CIN2, hits give low values 0.994 | S. cerevisiae deletion strains, locus YPL256C, strain CLN2, hits give low values 1.06 | S. cerevisiae deletion strains, locus YPR141C, strain kar3, hits give low values 0.98 | S. cerevisiae deletion strains, locus YPR163C, strain tif3, hits give low values 0.989 | S. cerevisiae deletion strains, locus YPR167C, strain met16, hits give low values 0.978 | S. cerevisiae deletion strains, strain wtn01, hits give low values 0.985 | S. cerevisiae strains, strain wild type, hits give low values 0.989
